Some test systems named below: SK-MEL-2 melanoma; EKVX NSCLC; SN12C renal; UO-31 renal; TK-10 renal; ACHN renal; CAKI-1 renal; A498 renal; CCRF-CEM leukemia; MOLT-4 leukemia; SR leukemia; RPMI-8226 leukemia; OVCAR-8 ovarian; OVCAR-5 ovarian; OVCAR-4 ovarian; SK-OV-3 ovarian; IGROV1 ovarian; OVCAR-3 ovarian; HS 578T breast; NCI/ADR-RES ovarian.
Assay in all cases: NCI-60 one-dose screen, 48 h (100 = growth as untreated, 0 = no growth, -100 = all killed)
Settings in all cases: 10 µM unless noted

SMILES strings stand for the structures. This is part of a sample that, as a whole, favours compounds with a hit. Of some 83,000 tested, about 20% had one in any assay.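 Growth was measured after 48 h exposure to one concentration of compound in 96-well plates. Values under 10 count as active.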 Values without a mark were called inactive. Calls of active or inactive are those of the source.

In the case of `CC/C=C\C[C@H](O)C/C=C1/C(=O)C=C[C@@H]1C/C=C\CCCC(=O)O`, the growth with SK-MEL-2 melanoma is 62.2%; in the assay on EKVX NSCLC, 105%; in the assay on SN12C renal it was 46.2%; with UO-31 renal it was 74.3%; in the assay on TK-10 renal it was 103%; with ACHN renal it was 84.5%. The growth in the assay on CAKI-1 renal is 83.9%; with A498 renal, 90.9%; with CCRF-CEM leukemia it was 4.11% (active); in the assay on MOLT-4 leukemia, 5.7% (active); in the assay with SR leukemia it was 10.3%; in the assay on RPMI-8226 leukemia it was 10.1%. Further, the growth in the assay on OVCAR-8 ovarian was 20%; in the assay with OVCAR-5 ovarian, 128%; in the assay with OVCAR-4 ovarian it was 74.8%; in the assay with SK-OV-3 ovarian it was 116%; in the assay with IGROV1 ovarian, 99.2%; in the assay on OVCAR-3 ovarian, 14.8%. Further, the results for the growth in the assay with HS 578T breast and in the assay with NCI/ADR-RES ovarian were 85% and 78.3%, respectively.

For `CCNc1nc(O)c(/C=C2\C=Nc3ncccc32)s1`, the growth in the assay with SK-MEL-2 melanoma is -48.7% (active); with EKVX NSCLC, 14.1%; in the assay on SN12C renal, 12.6%; with UO-31 renal it was 7.47% (active); in the assay on TK-10 renal, -3.75% (active); in the assay with ACHN renal, 0.663% (active). The growth in the assay on CAKI-1 renal was 20.6%; in the assay on A498 renal, -54.2% (active); in the assay on CCRF-CEM leukemia it was 3.01% (active); in the assay with MOLT-4 leukemia, -6% (active); with SR leukemia, 0.377% (active); in the assay on RPMI-8226 leukemia it was 29.1%. The growth was 6.27% (active) with OVCAR-8 ovarian; 8.67% (active) in the assay on OVCAR-5 ovarian; 19.5% in the assay on OVCAR-4 ovarian; -10.3% (active) with SK-OV-3 ovarian; 21.7% in the assay on IGROV1 ovarian; -2.07% (active) in the assay on OVCAR-3 ovarian. Moreover, the growth in the assay on HS 578T breast is -15.1% (active); in the assay with NCI/ADR-RES ovarian, 29.7%.

On to `Cc1ccc(S(=O)(=O)N2CCC(=O)c3ccccc32)cc1`, for which the growth with SK-MEL-2 melanoma is 56.9%; with EKVX NSCLC, 102%; in the assay on SN12C renal it was 81.2%; with UO-31 renal, 71.1%; with TK-10 renal, 89.1%; with ACHN renal, 90.7%. The growth in the assay on CAKI-1 renal was 91.9%; in the assay with A498 renal, 83.2%; in the assay on CCRF-CEM leukemia it was 66.3%; in the assay with MOLT-4 leukemia it was 64.1%; in the assay with SR leukemia, 39.1%; with RPMI-8226 leukemia, 106%. The growth in the assay on OVCAR-8 ovarian was 103%; in the assay with OVCAR-5 ovarian it was 91%; in the assay on OVCAR-4 ovarian it was 99.3%; with SK-OV-3 ovarian, 62.2%; in the assay on IGROV1 ovarian it was 85.2%; with OVCAR-3 ovarian it was 63.4%. In addition, the values for the growth in the assay with HS 578T breast and with NCI/ADR-RES ovarian were 71.7% and 72.6%, respectively.

As for `CCCCCCCCCCCCCCCCCC1=NC(C)(C)CN1CC(C)O` (stereo not given), the growth is 84.6% in the assay on SK-MEL-2 melanoma; 78.8% with EKVX NSCLC; 49.8% in the assay with SN12C renal; 68.8% in the assay on UO-31 renal; 81.6% in the assay on TK-10 renal; 80.6% in the assay with ACHN renal. Besides, the growth in the assay on CAKI-1 renal is 84.7%; with A498 renal, 79.1%; in the assay on CCRF-CEM leukemia it was 47.1%; in the assay on MOLT-4 leukemia it was 34.9%; in the assay with SR leukemia it was -13.6% (active); in the assay on RPMI-8226 leukemia, 78.8%. For the same compound, the growth in the assay with OVCAR-8 ovarian is 46.5%; in the assay with OVCAR-5 ovarian, 89.4%; in the assay with OVCAR-4 ovarian, 94.4%; in the assay with SK-OV-3 ovarian, 80.9%; in the assay on IGROV1 ovarian, 66.1%; with OVCAR-3 ovarian, 46.6%. In addition, the values for the growth in the assay with HS 578T breast and in the assay on NCI/ADR-RES ovarian were 107% and 69.9%, respectively.

`CCOC(=O)c1c(C)nc2ccccc2c1/C=C/c1cccs1`: the growth was 63.6% with SK-MEL-2 melanoma; 67.6% in the assay with EKVX NSCLC; 78.4% in the assay on SN12C renal; 63.6% in the assay with UO-31 renal; 90.2% in the assay with TK-10 renal; 76.5% in the assay on ACHN renal. Moreover, the growth in the assay with CAKI-1 renal is 63%; in the assay on A498 renal, 84.5%; in the assay on CCRF-CEM leukemia, 76.4%; in the assay on MOLT-4 leukemia, 49.4%; in the assay with SR leukemia it was 68.6%; in the assay with RPMI-8226 leukemia, 50.7%. Besides, the growth is 74.8% in the assay on OVCAR-8 ovarian; 87.8% in the assay with OVCAR-5 ovarian; 40.4% with OVCAR-4 ovarian; 75.9% in the assay on SK-OV-3 ovarian; 72.1% in the assay on IGROV1 ovarian; 82.7% in the assay with OVCAR-3 ovarian. Besides, the figures for the growth in the assay on HS 578T breast and with NCI/ADR-RES ovarian were 98.9% and 43.5%, respectively.

Turning to `O=C(c1c[nH]c2ccccc12)c1n[nH]c(=S)n1-c1cccc(Br)c1`, the growth in the assay on SK-MEL-2 melanoma is 85.9%; with EKVX NSCLC, 70.9%; in the assay on SN12C renal it was 96.3%; in the assay on UO-31 renal it was 86.6%; in the assay with TK-10 renal it was 106%; with ACHN renal, 100%. In addition, the growth was 77.2% with CAKI-1 renal; 118% with A498 renal; 90.6% in the assay on CCRF-CEM leukemia; 90.2% in the assay with MOLT-4 leukemia; 76.8% in the assay on SR leukemia; 84.1% in the assay with RPMI-8226 leukemia. Besides, the growth with OVCAR-8 ovarian was 93.5%; in the assay on OVCAR-5 ovarian, 89.7%; in the assay with OVCAR-4 ovarian, 87.1%; in the assay on SK-OV-3 ovarian, 91.8%; in the assay with IGROV1 ovarian, 60.6%; in the assay on OVCAR-3 ovarian, 86.4%. Besides, the values for the growth in the assay on HS 578T breast and in the assay on NCI/ADR-RES ovarian were 93.8% and 106%, respectively.

For `O=c1ccc(=O)n(-c2nc(-c3ccc([N+](=O)[O-])cc3)cs2)[nH]1`, the growth with SK-MEL-2 melanoma is 108%; in the assay on EKVX NSCLC, 101%; in the assay on SN12C renal, 101%; in the assay on UO-31 renal, 82.4%; with TK-10 renal it was 107%; in the assay with ACHN renal, 102%. Besides, the growth in the assay with CAKI-1 renal was 101%; in the assay with A498 renal, 87.9%; in the assay with CCRF-CEM leukemia, 99.4%; with MOLT-4 leukemia, 86.5%; with SR leukemia, 94.5%; in the assay with RPMI-8226 leukemia, 95.3%. Moreover, the growth was 102% in the assay on OVCAR-8 ovarian; 102% with OVCAR-5 ovarian; 101% in the assay on OVCAR-4 ovarian; 107% in the assay on SK-OV-3 ovarian; 99.3% in the assay on IGROV1 ovarian; 102% in the assay with OVCAR-3 ovarian. In addition, the growth with HS 578T breast is 98.8%; in the assay on NCI/ADR-RES ovarian, 104%.

For the origin of these results see PubChem BioAssay (NCI).
